Compound activity (PubChem BioAssay)
Fam108B counter – mouse Fam108B serine hydrolase inhibitors, primary screen, counter-screen for RBBP9 inhibitor project, biochemical, fluorescence polarization | actives 0.33% (n = 300,000) | recombinant Fam108B, FP-Rh probe fluorescence polarization | inhibition, % at 9.51 µM | AID 1947, 2009;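 active means inhibition above the screen mean inhibition plus 3 SD, computed separately per campaign, cut at about 18% in these data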;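 further: inhibitors lower polarization as less probe binds the enzyme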
PAD4 inh – human PAD4 inhibitors, primary screen, biochemical, fluorescence polarization, 1536-well format; Protein-arginine deiminase type-4 (Homo sapiens), Q9UM07; recombinant PAD4, RCA probe fluorescence polarization; inhibition, % at 6.36 µM; actives 0.41% (n = 330,000);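 active means percent inhibition above a cutoff equal to the mean of all tested compounds plus 3 SD, cut at about 15% in these data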;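 further: 0% = PAD4 with RCA probe and DMSO and 100% = probe without PAD4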
GSTO1 inh – inhibitors of recombinant GSTO1, primary screen, counter-screen for RBBP9 inhibitor project, biochemical, fluorescence polarization. Glutathione S-transferase omega-1 (Homo sapiens), P78417. activity-based probe fluorescence polarization. inhibition, % at 5.96 µM. actives 1.1% (n = 300,000). AID 1974, 2009;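 active means inhibition above the campaign mean inhibition plus 3 SD, cut at about 35% in these data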;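 further: 0% = GSTO1-1 with DMSO and 100% = wells lacking GSTO1-1 enzyme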
Target sequence (P78417 whole entry, looked up): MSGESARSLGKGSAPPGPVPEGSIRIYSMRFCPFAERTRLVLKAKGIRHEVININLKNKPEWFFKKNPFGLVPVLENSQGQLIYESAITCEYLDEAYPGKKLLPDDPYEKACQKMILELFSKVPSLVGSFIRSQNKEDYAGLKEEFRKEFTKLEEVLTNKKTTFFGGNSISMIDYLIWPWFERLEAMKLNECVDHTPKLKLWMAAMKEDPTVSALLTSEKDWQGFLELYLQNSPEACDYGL
LYPLA1 inh – LYPLA1 inhibitors, primary screen, counter-screen for PME1 inhibitor project, biochemical, fluorescence polarization, FP-Rh probe ABPP | Acyl-protein thioesterase 1 (Homo sapiens), O75608 | AID 2174, 2009 | recombinant LYPLA1 | inhibition, % at 5.9 µM | actives 0.16% (n = 320,000);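 active means inhibition above the mean of all tested compounds plus 3 SD, set per campaign, cut at about 14% in these data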;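 further: inhibitors block serine hydrolase probe labeling of LYPLA1 so polarization falls; 0% = enzyme with DMSO and 100% = wells lacking LYPLA1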
Target sequence (O75608 whole entry, looked up): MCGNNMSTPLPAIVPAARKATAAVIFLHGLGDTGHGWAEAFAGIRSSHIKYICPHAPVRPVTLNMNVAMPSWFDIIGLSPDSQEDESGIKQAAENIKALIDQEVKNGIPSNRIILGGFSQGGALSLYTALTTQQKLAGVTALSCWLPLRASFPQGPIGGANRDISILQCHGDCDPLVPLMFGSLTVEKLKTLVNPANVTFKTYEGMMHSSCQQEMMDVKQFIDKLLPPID
LYPLA2 counter – LYPLA2 inhibitors, primary screen, counter-screen for PME1 inhibitor project, biochemical, fluorescence polarization, FP-Rh probe ABPP; recombinant LYPLA2; inhibition, % at 5.9 µM; actives 0.38% (n = 320,000); AID 2177, 2009;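 active means inhibition above the screen-wide mean plus 3 SD, limit set per campaign, cut at about 26% in these data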;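 further: 0% = LYPLA2 with DMSO and 100% = wells lacking LYPLA2 enzyme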
Target sequence (O95372 whole entry, looked up): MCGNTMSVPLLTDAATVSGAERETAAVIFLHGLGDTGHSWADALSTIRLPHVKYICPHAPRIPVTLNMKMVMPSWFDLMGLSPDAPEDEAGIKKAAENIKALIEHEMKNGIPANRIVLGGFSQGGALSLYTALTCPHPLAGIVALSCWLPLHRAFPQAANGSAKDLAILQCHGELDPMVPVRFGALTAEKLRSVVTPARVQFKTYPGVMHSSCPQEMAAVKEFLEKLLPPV
PME-1 inh – PME-1 inhibitors via competitive probe labeling, primary screen, biochemical, fluorescence polarization, FP-Rh probe, HTS; Protein phosphatase methylesterase 1 (Homo sapiens), Q9Y570; recombinant PME-1; inhibition, % at 5.9 µM; actives 0.53% (n = 320,000);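 active means inhibition above the campaign mean of all compounds plus 3 SD, cut at about 26% in these data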;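 further: competitive labeling of PME-1 active site by serine hydrolase directed probe; 0% = PME-1 with DMSO and 100% = wells lacking PME-1 enzyme; inhibitors block probe labeling so polarization falls and inhibition rises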
An asterisk follows results filed as active; . = no result shown. Sampled rows, rich in hits. Any-hit rate of the full collection: about 1.8%.

SMILES | Fam108B counter | PAD4 inh | GSTO1 inh | LYPLA1 inh | LYPLA2 counter | PME-1 inh
COc1ccc(NC(=O)Nc2nnc(N3CCCCC3C)s2)cc1OC (configuration not stated) | 4.5 | 4.7 | 7.3 | -2.6 | 1.3 | 50.2*
Cc1c(Cl)cccc1NC(=O)CSc1nncn1-c1ccccn1 | 0.0 | -2.5 | -1.8 | -3.5 | -1.2 | 4.5
O=C(Cc1cc(=O)[nH][nH]1)N/N=C/c1c(F)cccc1Cl | -1.3 | -16.5 | 33.6 | -2.5 | -10.7 | -0.6
COc1cccc(C(=O)Nc2ccc3nc(N4CCN(c5ncccn5)CC4)cc(C)c3c2)c1OC | 6.6 | -1.9 | 37.3* | 12.9 | 8.2 | -3.7
COc1ccc(/C=N/NC(=O)c2ccc(F)cc2)cc1CN1CCc2cc(OC)c(OC)cc2C1C (configuration not stated) | -9.6 | -2.0 | 4.4 | -8.4 | -13.7 | 0.0
Cc1nnc(NN)n(N)c1=O | -1.6 | 2.1 | 36.7* | -0.4 | 3.5 | -2.3
COc1cccc(NC(=O)Nc2ccc3c(c2)N(C)C(=O)CS3)c1 | 15.1 | -6.2 | -7.9 | -21.9 | 3.0 | 32.3*
CC(=O)NC1(C(Cl)(Cl)Cl)Oc2ccccc2O1 | 3.6 | -6.2 | 2.0 | 1.6 | 5.2 | 2.8
CC(C)Cc1nnc(NC(=O)CSc2nc(O)c(-c3ccccc3)c(=O)[nH]2)s1 | -1.5 | 8.4 | 71.0* | -0.8 | -2.5 | 2.8
OCC(O)[C@@H](O[C@H]1O[C@H](CO)[C@@H](O)[C@H](O)[C@H]1O)[C@H](O)[C@@H](O)CO (some centres not stated) | 3.8 | 2.9 | 5.1 | -4.8 | -3.7 | -1.2
O=C(NC(C(=O)N/N=C/c1cc([N+](=O)[O-])ccc1O)c1n[nH]c(=O)c2ccccc12)c1ccccc1 (configuration not stated) | 7.3 | 3.5 | -75.1 | -4.4 | -1.7 | 48.7*
CCCCN(C)C(=O)C1CCCN(S(=O)(=O)c2ccc3c(c2)CC(C)N3C(=O)C2CC2)C1 (configuration not stated) | -0.1 | 3.5 | 5.4 | 1.7 | 5.8 | 9.2
O=C(O)CSC1CC(=O)N(c2ccc(Cl)c(Cl)c2)C1=O (configuration not stated) | -2.0 | -5.2 | 5.2 | -5.4 | -3.8 | -0.8
O=c1[nH]c(C2CCN(S(=O)(=O)c3ccc(C(F)(F)F)cc3)CC2)nc2c1nnn2Cc1ccc(F)cc1 | -3.4 | 5.6 | -9.1 | -2.6 | 1.6 | 68.2*
CCOc1ccc(CCNC(=O)CN2C(=O)NC3(CCCCCC3)C2=O)cc1OCC | . | 3.6 | . | -1.0 | -1.8 | -0.8
O=C(/C=C/c1ccco1)N(c1ccccn1)c1ccccn1 | 3.4 | 5.5 | 42.1* | 1.0 | -0.1 | -9.7
CCN(CC(=O)Nc1c(F)cccc1F)C(=O)c1cc2ccccc2oc1=O | 5.8 | 0.3 | 10.4 | 0.2 | -3.2 | 3.5
Cc1cccc(NC(=O)CCC(=O)OCC(=O)c2ccc(Oc3ccc([N+](=O)[O-])cc3)cc2)c1 | 3.4 | -0.2 | 8.4 | 0.5 | 31.2* | 5.5
O=C(/C(=N/N=C/c1ccc(O)c(O)c1)c1ccccc1)c1ccccc1 | 22.0* | -2.0 | 1.6 | -17.7 | -19.9 | 30.1*
CC(c1ccco1)N(C(=O)c1ccccc1NS(=O)(=O)c1ccc(Cl)c([N+](=O)[O-])c1)c1ccccn1 (configuration not stated) | 1.9 | -2.2 | 53.8* | -0.7 | -2.9 | -3.7
CC/C(=N/Nc1cccc(C)c1)c1cnnc(SC)n1 | -2.6 | -12.2 | 49.5* | -0.2 | 3.7 | 5.1
O=S(=O)(Nc1ccc(Cc2ccncc2)cc1)c1ccc(Cl)c(Cl)c1 | 2.9 | -1.6 | 11.5 | 2.4 | -1.3 | 9.5
O=C1C(=O)N(CCCO)C(c2ccc(Br)cc2)/C1=C(\O)c1ccc(Br)cc1 (configuration not stated) | 2.1 | -3.7 | 1.9 | 1.0 | 5.3 | 2.6
CCOc1ccc(NC2=C(OC)C(=O)c3ccccc3C2=O)cc1 | 5.5 | -13.6 | 39.5* | 0.9 | 5.7 | 9.0
COc1ccc(NC(=O)c2nn(C)c3c2CS(=O)(=O)c2ccccc2-3)cc1 | 0.5 | 2.0 | -1.7 | -0.6 | 2.5 | 3.7
SMILES | Fam108B counter | PAD4 inh | GSTO1 inh | LYPLA1 inh | LYPLA2 counter | PME-1 inh
COc1ccc(C#Cc2c(-c3ccsc3)oc3ccc(-c4cc(OC)c(OC)c(OC)c4)cc23)cc1 | 1.5 | 2.3 | 3.3 | 5.0 | 5.1 | 2.2
Cc1ccc(NC(=O)Cn2cnc3c(cnn3C(C)(C)C)c2=O)cc1 | 0.0 | 1.1 | 6.4 | -0.4 | 3.3 | -2.4
C=C1N(C)c2cc([N+](=O)[O-])c(N)cc2C1(C)C | 3.4 | 1.7 | 36.1* | 2.3 | 1.4 | 12.1
CN(C)S(=O)(=O)c1cc(NC(=O)COC(=O)Cc2cccc3ccccc23)ccc1Cl | -40.8 | 3.4 | -5.5 | -25.5 | -57.9 | 14.6
CCCCC(=O)c1ccc(O)cc1 | 4.2 | 0.5 | -3.2 | 0.1 | 4.6 | -1.1
Cc1cccc(NC2=C(NCCO)C(=O)c3ccccc3C2=O)c1 | 6.4 | -3.1 | 42.5* | 1.5 | 22.5 | 19.1
COc1ccc(N2CCN(CC(O)COc3ccc4c(c3)CCC4)CC2)cc1 (configuration not stated) | -0.6 | -1.6 | -1.6 | 4.3 | 3.8 | -0.9
COc1ccccc1NC(=O)COn1nnc2ccc(S(=O)(=O)N3CCOCC3)cc21 | 3.3 | -1.9 | 35.7* | 4.2 | 5.2 | -6.8
CCc1ccc(NC(=O)COn2nnc3ccc(S(=O)(=O)N(C)C)cc32)cc1 | -3.7 | -2.1 | 26.3 | -2.8 | -1.0 | 2.8
CN1/C(=C/C=C(C#N)C#N)C(C)(C)c2ccccc21 | -57.3 | 2.4 | 10.8 | 7.2 | 5.4 | 50.7*
CCN(CC)S(=O)(=O)c1cccc(-c2nnc(SCCCC(=O)c3ccccc3)o2)c1 | -8.3 | 1.3 | -1.9 | 1.8 | -2.6 | 1.6
CCCCNC(=O)COn1nnc2ccc(S(=O)(=O)N3CCOCC3)cc21 | -1.7 | 1.1 | -1.6 | -0.8 | -6.9 | -2.0
Cc1cccc(/C=C/C(=O)c2cc(Br)ccc(=O)c2O)c1 | 5.5 | 1.5 | 35.0* | -1.9 | 2.4 | 4.4
COc1ccc(CCNC(=O)CN(c2ccccc2OC)S(C)(=O)=O)cc1OC | -1.8 | -0.8 | -2.7 | 1.9 | 7.0 | -2.9
O=C(NNC(=O)c1cccnc1)NC1CCCCC1 | 2.7 | -1.6 | 3.0 | -4.2 | 2.4 | -4.6
CCOC(=O)c1c(CN2CCN(C)CC2)n(C)c2cc(Br)c(OC)cc12 | -2.8 | -1.5 | -3.0 | -2.5 | 1.1 | -3.4
O=C(CSc1nc(=O)n2ccccc2n1)OCc1ccccc1 | -0.6 | -4.1 | 5.1 | -0.8 | 1.1 | -4.6
CCCC(=Nc1ccccc1)C1=C(O)C(C(=O)OC)C(C)(C)CC1=O (configuration not stated) | 0.4 | -2.3 | 1.2 | 1.1 | -3.4 | 2.4
